PubChem BioAssay (NCI)
Values joined by “and” are separate entries in the source; they are usually repeats but may differ in a detail not shown here. Equal entries are not always repeated. This is part of a sample that, as a whole, favours compounds with a hit. Of some 83,000 tested, about 20% had one in any assay.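 Cells were grown in 96-well plates and exposed to the test compound at a single concentration for 48 hours; results are reported as percent growth, with values below 10 considered active.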 Active and inactive are the calls of the source.

Columns and labels:
Assay in all cases: NCI-60 one-dose screen, 48 h (100 = growth as untreated, 0 = no growth, -100 = all killed)
Conditions in all cases: 10 µM unless noted
SK-MEL-2 melanoma = system: SK-MEL-2 melanoma
EKVX NSCLC = system: EKVX NSCLC
SN12C renal = system: SN12C renal
TK-10 renal = system: TK-10 renal
ACHN renal = system: ACHN renal
CAKI-1 renal = system: CAKI-1 renal
A498 renal = system: A498 renal
MOLT-4 leukemia = system: MOLT-4 leukemia
OVCAR-8 ovarian = system: OVCAR-8 ovarian
OVCAR-5 ovarian = system: OVCAR-5 ovarian
OVCAR-4 ovarian = system: OVCAR-4 ovarian
SK-OV-3 ovarian = system: SK-OV-3 ovarian
IGROV1 ovarian = system: IGROV1 ovarian
OVCAR-3 ovarian = system: OVCAR-3 ovarian
NCI/ADR-RES ovarian = system: NCI/ADR-RES ovarian
UO-31 renal = system: UO-31 renal
RPMI-8226 leukemia = system: RPMI-8226 leukemia
HS 578T breast = system: HS 578T breast
CCRF-CEM leukemia = system: CCRF-CEM leukemia
SR leukemia = system: SR leukemia

Structure (SMILES): CC(O)Cn1cnc2c1c(=O)n(C)c(=O)n2C (stereo unspecified)
- growth (SK-MEL-2 melanoma): 98.7% (inactive)
- growth (EKVX NSCLC): 100% (inactive)
- growth (SN12C renal): 98.4% (inactive)
- growth (TK-10 renal): 135% (inactive)
- growth (ACHN renal): 98% (inactive)
- growth (CAKI-1 renal): 99.4% (inactive)
- growth (A498 renal): 110% (inactive)
- growth (MOLT-4 leukemia): 98.3% (inactive)
- growth (OVCAR-8 ovarian): 97.6% (inactive)
- growth (OVCAR-5 ovarian): 125% (inactive)
- growth (OVCAR-4 ovarian): 96.5% (inactive)
- growth (SK-OV-3 ovarian): 103% (inactive)
- growth (IGROV1 ovarian): 90.6% (inactive)
- growth (OVCAR-3 ovarian): 108% (inactive)
- growth (NCI/ADR-RES ovarian): 112% (inactive)

Structure (SMILES): CC(/C=N/N1C(=O)c2ccccc2C1=O)c1ccccc1 (stereo unspecified)
- growth (SK-MEL-2 melanoma): 110% (inactive)
- growth (SN12C renal): 99.6% (inactive)
- growth (UO-31 renal): 88.1% (inactive)
- growth (TK-10 renal): 113% (inactive)
- growth (ACHN renal): 97.4% (inactive)
- growth (CAKI-1 renal): 83.6% (inactive)
- growth (A498 renal): 98% (inactive)
- growth (MOLT-4 leukemia): 106% (inactive)
- growth (RPMI-8226 leukemia): 97.9% (inactive)
- growth (OVCAR-8 ovarian): 101% (inactive)
- growth (OVCAR-5 ovarian): 103% (inactive)
- growth (OVCAR-4 ovarian): 112% (inactive)
- growth (SK-OV-3 ovarian): 108% (inactive)
- growth (IGROV1 ovarian): 98.6% (inactive)
- growth (OVCAR-3 ovarian): 113% (inactive)
- growth (HS 578T breast): 119% (inactive)
- growth (NCI/ADR-RES ovarian): 113% (inactive)

Structure (SMILES): CCN(CC)CCCC(C)Nc1ccnc2cc(Oc3ccccc3)ccc12 (stereo unspecified)
- growth (EKVX NSCLC): 83.7% (inactive) and 74.9% (inactive)
- growth (SN12C renal): 71.2% (inactive) and 74.4% (inactive)
- growth (UO-31 renal): 49.2% (inactive) and 50.6% (inactive)
- growth (TK-10 renal): 91.3% (inactive)
- growth (ACHN renal): 73.6% (inactive) and 80.6% (inactive)
- growth (CAKI-1 renal): 68.8% (inactive)
- growth (A498 renal): 59.1% (inactive) and 55.4% (inactive)
- growth (CCRF-CEM leukemia): 65.5% (inactive) and 56% (inactive)
- growth (MOLT-4 leukemia): 65.1% (inactive) and 80.7% (inactive)
- growth (SR leukemia): 9.09% (active) and 33.9% (inactive)
- growth (RPMI-8226 leukemia): 68.6% (inactive)
- growth (OVCAR-8 ovarian): 63.1% (inactive) and 77.7% (inactive)
- growth (OVCAR-5 ovarian): 82.7% (inactive) and 90.8% (inactive)
- growth (OVCAR-4 ovarian): 75.2% (inactive) and 92.9% (inactive)
- growth (SK-OV-3 ovarian): 91.2% (inactive) and 97.2% (inactive)
- growth (IGROV1 ovarian): -53.5% (active) and 63.2% (inactive)
- growth (OVCAR-3 ovarian): 83.4% (inactive) and 85.8% (inactive)
- growth (HS 578T breast): 69% (inactive)
- growth (NCI/ADR-RES ovarian): 102% (inactive) and 96.9% (inactive)

Structure (SMILES): N#CCCOc1ccccc1
- growth (SK-MEL-2 melanoma): 89.4% (inactive)
- growth (SN12C renal): 99.8% (inactive)
- growth (UO-31 renal): 92.8% (inactive)
- growth (TK-10 renal): 97.2% (inactive)
- growth (ACHN renal): 102% (inactive)
- growth (CAKI-1 renal): 91.6% (inactive)
- growth (A498 renal): 101% (inactive)
- growth (CCRF-CEM leukemia): 95.7% (inactive)
- growth (MOLT-4 leukemia): 90.4% (inactive)
- growth (SR leukemia): 104% (inactive)
- growth (RPMI-8226 leukemia): 103% (inactive)
- growth (OVCAR-8 ovarian): 98.9% (inactive)
- growth (OVCAR-5 ovarian): 107% (inactive)
- growth (OVCAR-4 ovarian): 98.8% (inactive)
- growth (SK-OV-3 ovarian): 97% (inactive)
- growth (OVCAR-3 ovarian): 114% (inactive)
- growth (HS 578T breast): 99.5% (inactive)
- growth (NCI/ADR-RES ovarian): 112% (inactive)

Structure (SMILES): COc1cc(NS(C)(=O)=O)ccc1Nc1c2ccccc2nc2c(C)cccc12
- growth (SK-MEL-2 melanoma): 20.4% (inactive) and 44.2% (inactive)
- growth (SN12C renal): -8.74% (active) and 6.11% (active)
- growth (UO-31 renal): -22.1% (active) and -17.6% (active)
- growth (ACHN renal): -60.1% (active) and -56.2% (active)
- growth (CAKI-1 renal): -35.7% (active) and -10.5% (active)
- growth (A498 renal): -44% (active) and -27.8% (active)
- growth (MOLT-4 leukemia): -12.1% (active) and -13.6% (active)
- growth (SR leukemia): 4.23% (active) and -21.5% (active)
- growth (RPMI-8226 leukemia): -36.4% (active) and -21.4% (active)
- growth (OVCAR-8 ovarian): 0.169% (active) and 1.18% (active)
- growth (OVCAR-4 ovarian): 42.9% (inactive) and 62.8% (inactive)
- growth (IGROV1 ovarian): 2.93% (active) and 14.4% (inactive)
- growth (OVCAR-3 ovarian): -57% (active) and 24.6% (inactive)
- growth (HS 578T breast): 32.7% (inactive) and 43% (inactive)
- growth (NCI/ADR-RES ovarian): 27.7% (inactive) and 40.4% (inactive)

Structure (SMILES): COc1cc2c(c(OC)c1OC)-c1ccc(OC)c(=O)cc1[C@@H](NC(C)=O)CC2
- growth (SK-MEL-2 melanoma): -1.11% (active) and 20.8% (inactive) and 30.7% (inactive)
- growth (EKVX NSCLC): 42.2% (inactive) and 34.6% (inactive) and 35.8% (inactive)
- growth (SN12C renal): 35.3% (inactive) and 25.5% (inactive) and 46.8% (inactive)
- growth (TK-10 renal): 61.7% (inactive) and 52.7% (inactive)
- growth (ACHN renal): 27.8% (inactive) and 27.2% (inactive) and 30.5% (inactive)
- growth (CAKI-1 renal): 36.5% (inactive) and 21% (inactive) and 20.3% (inactive)
- growth (MOLT-4 leukemia): 7.82% (active) and 6.6% (active) and 6.73% (active)
- growth (SR leukemia): 4.98% (active) and 2.6% (active) and 5.4% (active)
- growth (RPMI-8226 leukemia): 9.21% (active) and 2.34% (active)
- growth (OVCAR-8 ovarian): 10.3% (inactive) and 14.4% (inactive)
- growth (OVCAR-5 ovarian): 47.5% (inactive) and 20.8% (inactive) and 31.2% (inactive)
- growth (OVCAR-4 ovarian): 48.4% (inactive) and 57.7% (inactive) and 56.4% (inactive)
- growth (SK-OV-3 ovarian): 13.8% (inactive) and 25.8% (inactive) and 36.1% (inactive)
- growth (IGROV1 ovarian): 16.5% (inactive) and 15.3% (inactive)
- growth (OVCAR-3 ovarian): -57.4% (active) and -0.335% (active) and -49% (active)
- growth (HS 578T breast): 42.6% (inactive) and -0.967% (active) and 55.1% (inactive)
- growth (NCI/ADR-RES ovarian): 0.46% (active) and 8.85% (active) and -20.9% (active)

Structure (SMILES): N#C/C(=C1C=C/C(=N/O)C(Br)=C/1)c1ccccc1
- growth (SK-MEL-2 melanoma): -22.3% (active)
- growth (SN12C renal): 32.7% (inactive)
- growth (UO-31 renal): 36.7% (inactive)
- growth (TK-10 renal): 45% (inactive)
- growth (ACHN renal): 24.5% (inactive)
- growth (CAKI-1 renal): 15.1% (inactive)
- growth (MOLT-4 leukemia): 18.5% (inactive)
- growth (SR leukemia): 7.83% (active)
- growth (RPMI-8226 leukemia): 6.28% (active)
- growth (OVCAR-8 ovarian): 1.66% (active)
- growth (OVCAR-5 ovarian): 52.2% (inactive)
- growth (OVCAR-4 ovarian): 42.1% (inactive)
- growth (SK-OV-3 ovarian): 29.1% (inactive)
- growth (IGROV1 ovarian): 4.78% (active)
- growth (OVCAR-3 ovarian): -3.84% (active)
- growth (HS 578T breast): 42.6% (inactive)
- growth (NCI/ADR-RES ovarian): 9.55% (active)

Structure (SMILES): Cc1ccc(S(=O)(=O)Nc2ccc3cc([N+](=O)[O-])ccc3c2[N+](=O)[O-])cc1
- growth (SK-MEL-2 melanoma): 99.7% (inactive) and 87.5% (inactive)
- growth (EKVX NSCLC): 86% (inactive) and 75.7% (inactive)
- growth (SN12C renal): 74.7% (inactive) and 91.6% (inactive)
- growth (ACHN renal): 71.2% (inactive) and 94.5% (inactive)
- growth (CAKI-1 renal): 57.8% (inactive) and 69.4% (inactive)
- growth (A498 renal): 69.1% (inactive) and 83% (inactive)
- growth (CCRF-CEM leukemia): 79.1% (inactive) and 39.4% (inactive)
- growth (MOLT-4 leukemia): 82.8% (inactive) and 63% (inactive)
- growth (SR leukemia): 91.8% (inactive) and 64.3% (inactive)
- growth (RPMI-8226 leukemia): 51.6% (inactive) and 38.2% (inactive)
- growth (OVCAR-8 ovarian): 81.3% (inactive) and 96.4% (inactive)
- growth (OVCAR-4 ovarian): 81.4% (inactive) and 106% (inactive)
- growth (SK-OV-3 ovarian): 78% (inactive) and 103% (inactive)
- growth (IGROV1 ovarian): 75.1% (inactive) and 88.1% (inactive)
- growth (OVCAR-3 ovarian): 46% (inactive) and 98.9% (inactive)
- growth (HS 578T breast): 77.3% (inactive) and 94.7% (inactive)
- growth (NCI/ADR-RES ovarian): 79.5% (inactive) and 105% (inactive)

Structure (SMILES): COc1cc2nc(N3CCC[C@@H](NC(=O)C4COc5ccccc5O4)C3)nc(N)c2cc1OC (stereo partly specified)
- growth (SK-MEL-2 melanoma): 112% (inactive) and 107% (inactive)
- growth (SN12C renal): 104% (inactive) and 103% (inactive)
- growth (UO-31 renal): 85.7% (inactive) and 65.2% (inactive)
- growth (TK-10 renal): 98.6% (inactive) and 89.7% (inactive)
- growth (ACHN renal): 103% (inactive) and 96.4% (inactive)
- growth (CAKI-1 renal): 92% (inactive) and 89.6% (inactive)
- growth (A498 renal): 99.4% (inactive) and 83.5% (inactive)
- growth (MOLT-4 leukemia): 88% (inactive) and 94.3% (inactive)
- growth (SR leukemia): 88.3% (inactive) and 91.2% (inactive)
- growth (RPMI-8226 leukemia): 95.2% (inactive) and 91.4% (inactive)
- growth (OVCAR-8 ovarian): 100% (inactive) and 94.3% (inactive)
- growth (OVCAR-5 ovarian): 102% (inactive) and 97.1% (inactive)
- growth (OVCAR-4 ovarian): 101% (inactive) and 95.4% (inactive)
- growth (SK-OV-3 ovarian): 105% (inactive) and 106% (inactive)
- growth (IGROV1 ovarian): 105% (inactive) and 108% (inactive)
- growth (OVCAR-3 ovarian): 105% (inactive) and 106% (inactive)
- growth (NCI/ADR-RES ovarian): 109% (inactive) and 106% (inactive)

Structure (SMILES): O=C(CN1CCOCC1)N1CCOCC1
- growth (EKVX NSCLC): 117% (inactive) and 84% (inactive)
- growth (SN12C renal): 95.9% (inactive) and 97.7% (inactive)
- growth (UO-31 renal): 68% (inactive) and 80% (inactive)
- growth (TK-10 renal): 96.8% (inactive) and 104% (inactive)
- growth (ACHN renal): 108% (inactive) and 98.9% (inactive)
- growth (CAKI-1 renal): 105% (inactive) and 88.3% (inactive)
- growth (A498 renal): 108% (inactive)
- growth (CCRF-CEM leukemia): 106% (inactive)
- growth (MOLT-4 leukemia): 97.9% (inactive) and 103% (inactive)
- growth (SR leukemia): 94.5% (inactive) and 97.8% (inactive)
- growth (RPMI-8226 leukemia): 96.3% (inactive) and 106% (inactive)
- growth (OVCAR-8 ovarian): 109% (inactive) and 104% (inactive)
- growth (OVCAR-5 ovarian): 115% (inactive) and 91.5% (inactive)
- growth (OVCAR-4 ovarian): 113% (inactive) and 114% (inactive)
- growth (SK-OV-3 ovarian): 110% (inactive) and 96.3% (inactive)
- growth (IGROV1 ovarian): 117% (inactive) and 115% (inactive)
- growth (OVCAR-3 ovarian): 115% (inactive) and 128% (inactive)
- growth (HS 578T breast): 111% (inactive) and 106% (inactive)
- growth (NCI/ADR-RES ovarian): 107% (inactive) and 114% (inactive)
